# Data from the supplement of paper PMC10037445.
# “And” between values parts separate entries of the source, which are not always exact repeats. Identical values can stand only once. Over roughly 2,900 compounds, “NF-kB SEAP reporter activity, fold change vs agonist alone” has its median near 0.99; the highest 2% begin near 2.6. The entries come from a sample that favours the highest values as a whole.
# Assays:
# [1] = tested on: RAW-Dual; assay: NF-kB SEAP reporter activity, fold change vs agonist alone; cytotoxicity flag (confluency mask): not cytotoxic; higher = enhanced NF-kB activity
# Summary of the method: (§1)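 Library stock was pin-tooled at 50 nL into 384-well plates of RAW-Dual macrophages (50,000 cells/well, DMEM), followed 1 h later by a PRR agonist, and the cells were kept at 37 °C, 5% CO2. Supernatant collected after 20 hours was read for IRF by QuantiLuc luminescence and for NF-κB by QuantiBlue absorbance at 620 nm. Reporter activity is fold change over agonist-alone wells, and a well counted as cytotoxic when its IncuCyte confluency was below 70% of agonist controls in both mask sets.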
# [2] = tested on: RAW-Dual; assay: NF-kB SEAP reporter activity, fold change vs agonist alone; higher = enhanced NF-kB activity; details: library stock concentration (final ~1000-fold dilution): 10 mM
# Summary of the method: as §1
# [3] = tested on: RAW-Dual; assay: NF-kB SEAP reporter activity, fold change vs agonist alone; cytotoxicity flag (confluency mask): cytotoxic (confluency <70% of control); higher = enhanced NF-kB activity
# Summary of the method: as §1
# [4] = agonist: ODN 1826 (TLR9) 0.5 ug/mL
# [5] = agonist: Pam2CSK4 (TLR2/6) 0.1 ug/mL
# [6] = agonist: Pam3CSK4 (TLR2/1) 0.1 ug/mL
# [7] = cytotoxicity flag (confluency mask): not cytotoxic, agonist: Imiquimod (TLR7) […]
# [8] = cytotoxicity flag (confluency mask): not cytotoxic, agonist: MPLA (TLR4) […]
# [9] = cytotoxicity flag (confluency mask): cytotoxic (confluency <70% of control), agonist: Imiquimod (TLR7) […]
# [10] = cytotoxicity flag (confluency mask): cytotoxic (confluency <70% of control), agonist: MPLA (TLR4) […]
structure (smiles),measurement,setting,value
COc1ccc(CNC(=O)CCl)cc1OC (library stock concentration (final ~1000-fold dilution): 10 mM),NF-kB SEAP reporter activity,[1]; agonist: LPS (TLR4) 0.1 ug/mL,0.67
same,NF-kB SEAP reporter activity,[1]; [4],0.674
same,NF-kB SEAP reporter activity,[1]; [5],0.728
same,NF-kB SEAP reporter activity,[1]; [6],0.679
COc1ccc(CNC(=O)CCl)cc1OC,NF-kB SEAP reporter activity,[2]; [7],1.02
same,NF-kB SEAP reporter activity,[2]; [8],0.962
COc1cc(OC)c(C=CS(=O)(=O)Cc2ccc(OC)c(NCC(=O)O)c2)c(OC)c1,NF-kB SEAP reporter activity,[2]; [7],2.64
same,NF-kB SEAP reporter activity,[2]; [8],2.27
CC(=O)C1CCC2C3CCC4=CC(=O)CCC4(C)C3CCC12C (stereo not drawn),NF-kB SEAP reporter activity,[2]; [7],0.441
same,NF-kB SEAP reporter activity,[2]; [8],1.06
CC(=O)C1CCC2C3CCC4=CC(=O)CCC4(C)C3CCC12C (stereo not drawn) (library stock concentration (final ~1000-fold dilution): 10 mM),NF-kB SEAP reporter activity,[1]; agonist: LPS (TLR4) 0.1 ug/mL,0.981
same,NF-kB SEAP reporter activity,[1]; [4],1.06
same,NF-kB SEAP reporter activity,[1]; [5],1.38
same,NF-kB SEAP reporter activity,[1]; [6],1.51
O=C(N/N=C/c1ccc([N+](=O)[O-])o1)c1ccc(O)cc1 (library stock concentration (final ~1000-fold dilution): 10 mM),NF-kB SEAP reporter activity,[3]; agonist: LPS (TLR4) 0.1 ug/mL,3.8
same,NF-kB SEAP reporter activity,[3]; [4],1.64
same,NF-kB SEAP reporter activity,[3]; [5],1.38
same,NF-kB SEAP reporter activity,[3]; [6],1.55
O=C1CN(/N=C/c2ccc([N+](=O)[O-])o2)C(=O)N1,NF-kB SEAP reporter activity,[2]; [7],0.924
same,NF-kB SEAP reporter activity,[2]; [8],0.948
O=C1CN(/N=C/c2ccc([N+](=O)[O-])o2)C(=O)N1 (library stock concentration (final ~1000-fold dilution): 10 mM),NF-kB SEAP reporter activity,[1]; agonist: LPS (TLR4) 0.1 ug/mL,1.09
same,NF-kB SEAP reporter activity,[1]; [4],0.855
same,NF-kB SEAP reporter activity,[1]; [5],1.1
same,NF-kB SEAP reporter activity,[1]; [6],1.11
O=C(N/N=C/c1ccc([N+](=O)[O-])o1)c1ccc(O)cc1,NF-kB SEAP reporter activity,[2]; [9],2.58
same,NF-kB SEAP reporter activity,[2]; [10],2.03
Cc1ccc(/C=N/NC(=O)c2ccccc2Oc2ccccc2)o1,NF-kB SEAP reporter activity,[2]; [7],0.972
same,NF-kB SEAP reporter activity,[2]; [8],1.09
Cc1ccc(/C=N/NC(=O)c2ccccc2Oc2ccccc2)o1 (library stock concentration (final ~1000-fold dilution): 10 mM),NF-kB SEAP reporter activity,[1]; agonist: LPS (TLR4) 0.1 ug/mL,1.08
same,NF-kB SEAP reporter activity,[1]; [4],0.922
same,NF-kB SEAP reporter activity,[1]; [5],0.955
same,NF-kB SEAP reporter activity,[1]; [6],1.31
COC1/C=C\C=C(/C)C(=O)NC2=CC(=O)C(NCCN(C)C)=C(CC(C)CC(OC)C(O)C(C)/C=C(\C)C1OC(N)=O)C2=O.Cl (stereo not drawn),NF-kB SEAP reporter activity,[2]; [7],0.497
same,NF-kB SEAP reporter activity,[2]; [8],0.345
COC1/C=C\C=C(/C)C(=O)NC2=CC(=O)C(NCCN(C)C)=C(CC(C)CC(OC)C(O)C(C)/C=C(\C)C1OC(N)=O)C2=O.Cl (stereo not drawn) (library stock concentration (final ~1000-fold dilution): 10 mM),NF-kB SEAP reporter activity,[1]; agonist: LPS (TLR4) 0.1 ug/mL,0.267
same,NF-kB SEAP reporter activity,[1]; [4],0.313
same,NF-kB SEAP reporter activity,[1]; [5],0.154
same,NF-kB SEAP reporter activity,[1]; [6],0.199
CC(C)NCC(C(=O)N1CCN(c2ncnc3c2C(C)CC3O)CC1)c1ccc(Cl)cc1 (stereo not drawn) (library stock concentration (final ~1000-fold dilution): 10 mM),NF-kB SEAP reporter activity,[1]; agonist: LPS (TLR4) 0.1 ug/mL,0.942
same,NF-kB SEAP reporter activity,[1]; [4],0.996
same,NF-kB SEAP reporter activity,[1]; [5],1.15
same,NF-kB SEAP reporter activity,[1]; [6],1.11
CC(C)NCC(C(=O)N1CCN(c2ncnc3c2C(C)CC3O)CC1)c1ccc(Cl)cc1 (stereo not drawn),NF-kB SEAP reporter activity,[2]; [7],1.27
same,NF-kB SEAP reporter activity,[2]; [8],1.13
C=CC(=O)N1CCCC(n2nc(-c3ccc(Oc4ccccc4)cc3)c(C(N)=O)c2N)C1 (stereo not drawn) (library stock concentration (final ~1000-fold dilution): 10 mM),NF-kB SEAP reporter activity,[1]; agonist: LPS (TLR4) 0.1 ug/mL,0.404
same,NF-kB SEAP reporter activity,[1]; [4],0.546
same,NF-kB SEAP reporter activity,[1]; [5],0.224
same,NF-kB SEAP reporter activity,[1]; [6],0.272
C=CC(=O)N1CCCC(n2nc(-c3ccc(Oc4ccccc4)cc3)c(C(N)=O)c2N)C1 (stereo not drawn),NF-kB SEAP reporter activity,[2]; [7],0.67
same,NF-kB SEAP reporter activity,[2]; [8],0.637
Cl.NC(=O)c1cnc(NC2CCCCC2N)nc1Nc1cccc(-n2nccn2)c1 (stereo not drawn),NF-kB SEAP reporter activity,[2]; [9],0.258
same,NF-kB SEAP reporter activity,[2]; [10],0.336
Cl.NC(=O)c1cnc(NC2CCCCC2N)nc1Nc1cccc(-n2nccn2)c1 (stereo not drawn) (library stock concentration (final ~1000-fold dilution): 10 mM),NF-kB SEAP reporter activity,[3]; agonist: LPS (TLR4) 0.1 ug/mL,0.377
same,NF-kB SEAP reporter activity,[3]; [4],0.204
same,NF-kB SEAP reporter activity,[3]; [5],0.315
same,NF-kB SEAP reporter activity,[3]; [6],0.248
O=C(O)CCc1c[nH]c2ccccc12,NF-kB SEAP reporter activity,[2]; [7],0.934
same,NF-kB SEAP reporter activity,[2]; [8],0.964
OCc1c[nH]c2ccccc12,NF-kB SEAP reporter activity,[2]; [8],1.03
OCc1c[nH]c2ccccc12 (library stock concentration (final ~1000-fold dilution): 10 mM),NF-kB SEAP reporter activity,[1]; agonist: LPS (TLR4) 0.1 ug/mL,1.1 and 1.21
same,NF-kB SEAP reporter activity,[1]; [4],0.998 and 1.05
same,NF-kB SEAP reporter activity,[1]; [5],1.03 and 1
same,NF-kB SEAP reporter activity,[1]; [6],1.29 and 1.17
O=C(O)CCc1c[nH]c2ccccc12 (library stock concentration (final ~1000-fold dilution): 10 mM),NF-kB SEAP reporter activity,[1]; agonist: LPS (TLR4) 0.1 ug/mL,1.08
same,NF-kB SEAP reporter activity,[1]; [4],1.06
same,NF-kB SEAP reporter activity,[1]; [5],1.03
same,NF-kB SEAP reporter activity,[1]; [6],0.898
O=C(/C=C/c1ccc(CN(CCO)CCc2c[nH]c3ccccc23)cc1)NO,NF-kB SEAP reporter activity,[2]; [9],2.64
same,NF-kB SEAP reporter activity,[2]; [10],2.71
O=C(/C=C/c1ccc(CN(CCO)CCc2c[nH]c3ccccc23)cc1)NO (library stock concentration (final ~1000-fold dilution): 10 mM),NF-kB SEAP reporter activity,[3]; agonist: LPS (TLR4) 0.1 ug/mL,5.57
same,NF-kB SEAP reporter activity,[3]; [4],1.51
same,NF-kB SEAP reporter activity,[3]; [5],1.46
same,NF-kB SEAP reporter activity,[3]; [6],1.68
